Data reported in the supplement of paper PMC7366291.
Where a name gives a salt, the structure may show the parent alone. ± gives the standard deviation or the standard deviation of the averaged measurements.

Tests used:
Settings in all cases: 25 µM; exposure: 24-48 hpf
[1] = test system: Danio rerio Tg(wt1b:EGFP) embryo, pronephros; assay: glomerular separation, fold change vs DMSO control; higher = glomeruli further apart (abnormal)
Summary of the method: (§1)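 Using a Fiji macro, distances and angles were calculated from 16 reference points set by hand on maximum projections of pronephroi imaged dorsally (470 nm, 10 z-slices) in agarose-filled 96-well plates. The dechorionated Tg(wt1b:EGFP) zebrafish embryos had received 25 μM compound in 0.5% DMSO in HEPES-buffered E3 with 0.003% PTU from 24 to 48 hpf at 28.5°C. Values more than 2 SD from a feature's mean were excluded. Each feature appears as a fold change over the mean of DMSO-treated embryos from the same day.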

[2] = test system: Danio rerio Tg(wt1b:EGFP) embryo, pronephros; assay: glomerular width (mean of left and right), fold change vs DMSO control; higher = wider glomerulus
Summary of the method: as §1

[3] = test system: Danio rerio Tg(wt1b:EGFP) embryo, pronephros; assay: fraction of imaged embryos annotated as normal kidney; higher = less nephrotoxic; extreme values may be limits of the assay
Summary of the method: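 Embryos of the Tg(wt1b:EGFP) zebrafish line were dechorionated and held in 12-well plates with 25 μM compound in 0.5% DMSO and 5 mM HEPES-buffered E3 containing 0.003% PTU, from 24 to 48 hpf at 28.5°C. Larvae were then anaesthetised with tricaine, set dorsal side up in agarose-filled 96-well plates, and their pronephroi imaged by widefield fluorescence at 470 nm over 10 z-slices. Each value is the fraction of embryos per treatment placed in the normal-kidney category after manual annotation of maximum projections.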

[4] = test system: Danio rerio Tg(wt1b:EGFP) embryo, pronephros; assay: pronephric angle neck segment to proximal convoluted tubule (mean of left and right), fold change vs DMSO control; higher = larger pronephric angle
Summary of the method: as §1

SMILES | glomerular separation [1] | glomerular width [2] | fraction of imaged embryos annotated as normal kidney [3] | pronephric angle neck segment [4]
O=C1CCc2ccc(OCCCCN3CCN(c4cccc(Cl)c4Cl)CC3)cc2N1 [Aripiprazole] | 0.976 ± 0.16 | 0.888 ± 0.06 | 1 | 1.08 ± 0.033
Nc1nc(=O)c2c([nH]1)NC[C@@H](CNc1ccc(C(=O)N[C@@H](CCC(=O)O)C(=O)O)cc1)N2C=O [Folinic acid calcium salt] | 0.989 ± 0.3 | 1.01 ± 0.016 | 0.583 | 0.979 ± 0.042
CCCCC(C)(O)C/C=C/[C@H]1[C@H](O)CC(=O)[C@@H]1CCCCCCC(=O)OC (mixture of isomers) [Misoprostol] | 0.763 ± 0.35 | 0.959 ± 0.024 | 1 | 0.985 ± 0.04
Nc1ccn([C@@H]2CS[C@H](CO)O2)c(=O)n1 [Lamivudine] | 0.982 ± 0.27 | 0.984 ± 0.042 | 0.667 | 0.987 ± 0.031
CCC(=O)O[C@]1(C(=O)SCF)[C@H](C)C[C@H]2[C@@H]3C[C@H](F)C4=CC(=O)C=C[C@]4(C)[C@@]3(F)[C@@H](O)C[C@@]21C [Fluticasone propionate] | 1.84 ± 0.75 | 1.27 ± 0.021 | 0.0833 | 1.04 ± 0.079
C[C@H](CCC(=O)O)[C@H]1CC[C@H]2[C@@H]3CC[C@@H]4C[C@H](O)CC[C@]4(C)[C@H]3CC[C@]12C [Lithocholic acid] | 1.26 ± 0.64 | 0.839 ± 0.085 | 0.364 | 0.929 ± 0.046
CN1CCC(=C2c3ccccc3Sc3ccccc32)CC1 [Pimethixene maleate] | 1.32 ± 0.41 | 1.01 ± 0.021 | 0.917 | 1.062 ± 0.0083
NC(=O)c1cc[n+](CC2=C(C(=O)[O-])N3C(=O)[C@@H](NC(=O)[C@@H](c4ccccc4)S(=O)(=O)O)[C@H]3SC2)cc1 [Cefsulodin sodium salt] | 0.67 ± 0.22 | 1.08 ± 0.02 | 0.833 | 0.976 ± 0.034
C[C@]12CCC(=O)C=C1C=C[C@@H]1[C@@H]2CC[C@@]2(C)[C@H]1CC[C@@]21CCC(=O)O1 [Canrenone] | 1.24 ± 0.51 | 0.798 ± 0.02 | 0.818 | 1.07 ± 0.031
CC(C)(C)NCC(O)c1ccc(O)c(CO)c1 (stereo unspecified) [Salbutamol] | 1.15 ± 0.52 | 1.05 ± 0.013 | 0.833 | 1.04 ± 0.041
Cc1c(Nc2ncccc2C(=O)O)cccc1C(F)(F)F [Flunixin meglumine] | 6.16 ± 1.6 | 0.491 ± 0.031 | 0 | 1.9787 ± 0.0013
COc1cccc(OC)c1C(=O)N[C@@H]1C(=O)N2[C@@H]1SC(C)(C)[C@@H]2C(=O)O [Methicillin sodium] | 1.21 ± 0.55 | 1.05 ± 0.057 | 0.5 | 1 ± 0.037
NS(=O)(=O)c1cc2c(cc1Cl)N=CNS2(=O)=O [Chlorothiazide] | 0.855 ± 0.11 | 1.07 ± 0.043 | 0.75 | 0.99 ± 0.057
C[N+](C)(C)CCCCCC[N+](C)(C)C [Hexamethonium dibromide dihydrate] | 0.932 ± 0.3 | 1.09 ± 0.035 | 0.667 | 0.997 ± 0.041
CC(=O)NC[C@H]1CN(c2ccc(N3CCOCC3)c(F)c2)C(=O)O1 [Linezolid] | 0.987 ± 0.23 | 1.02 ± 0.019 | 0.917 | 0.936 ± 0.029
COc1c(O[C@@H]2O[C@H](CO)[C@@H](O)[C@H](O)[C@H]2O)cc2c(c1OC)-c1ccc(SC)c(=O)cc1[C@@H](NC(C)=O)CC2 [Thiocolchicoside] | 1.03 ± 0.41 | 0.909 ± 0.018 | 0.833 | 0.932 ± 0.027
COc1nc(C)nc(Cl)c1NC1=NCCN1 [Moxonidine] | 1.07 ± 0.47 | 1.01 ± 0.011 | 1 | 0.96 ± 0.0097
O=C(O)Cc1sc(-c2ccccc2)nc1-c1ccc(Cl)cc1 [Fentiazac] | 6.56 ± 3.2 | 0.503 ± 0.018 | 0 | 1.75 ± 0.059
CC1(C)S[C@@H]2[C@H](NC(=O)Cc3ccccc3)C(=O)N2[C@H]1C(=O)O [Benzathine benzylpenicillin] | 0.907 ± 0.35 | 1.06 ± 0.074 | 1 | 0.951 ± 0.019
CC(C)(O/N=C(\C(=O)N[C@@H]1C(=O)N2C(C(=O)[O-])=C(C[n+]3ccccc3)CS[C@H]12)c1csc(N)n1)C(=O)O [Ceftazidime pentahydrate] | 0.761 ± 0.12 | 0.993 ± 0.046 | 1 | 0.961 ± 0.018
CN(c1nccc(=O)[nH]1)C1CCN(c2nc3ccccc3n2Cc2ccc(F)cc2)CC1 [Mizolastine] | 1.05 ± 0.25 | 1.1 ± 0.017 | 0.917 | 0.937 ± 0.015
OC(CCN1CCCC1)(c1ccccc1)C1CCCCC1 (stereo unspecified) [Procyclidine hydrochloride] | 0.639 ± 0.26 | 1.1 ± 0.013 | 0.833 | 0.954 ± 0.035
N[C@@H]1CONC1=O [D-cycloserine] | 0.796 ± 0.24 | 0.976 ± 0.075 | 0.75 | 0.9921 ± 0.0046
O=C1c2ccccc2S(=O)(=O)N1CCCCN1CCN(c2ncccn2)CC1 [Ipsapirone] | 1.28 ± 0.67 | 0.908 ± 0.038 | 0.917 | 1.054 ± 0.0035
